For assay [1], the target named is Heat shock factor protein 1 (Homo sapiens) (UniProt Q00613). As to the kind of experiment: ATG_HSE_CIS: Attagene CIS-FACTORIAL HepG2 Assay for human Heat Shock Transcription Factor 1 (HSE) (AID 2282953). Particulars: HepG2 HSE cis-reporter, Attagene RNA transcription; actives raise or lower the signal. Put shortly:
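After a 24 h incubation with test chemical, transfected HepG2 cells were harvested for RNA; reporter transcripts were measured by RT-PCR and capillary electrophoresis. Values reflect gain or loss of signal relative to DMSO.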

Assay [2] in a line: ATG_NF_kB_CIS: Attagene CIS-FACTORIAL HepG2 Assay for human Nuclear Factor Kappa B (NF-kB) (AID 2282991). Particulars: HepG2 Attagene cis-factorial NF-kB reporter mRNA; actives raise or lower the signal. In outline: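 HepG2 cells transfected with cis-promoter-driven reporter units, so endogenous transcription factor activity is measured. Reporter mRNA quantified 24 h after dosing by RT-PCR and capillary electrophoresis, with bidirectional fitting against DMSO.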

Read-out in assay [3]: C-C motif chemokine 2 (Homo sapiens) (UniProt P13500)
As to the kind of experiment: BSK_KF3CT_MCP1: BioMAP Diversity Plus: KF3CT Assay for Monocyte Chemoattractant Protein 1 (MCP1/CCL2) Biomarker Activity (AID 2283073). The settings on record: primary human keratinocytes with fibroblasts; actives raise or lower the signal. Put shortly:
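KF3CT skin co-culture (keratinocytes/foreskin fibroblasts), 24 h post-dose; MCP-1 by ELISA; gain/loss of signal fit bidirectionally vs DMSO baseline.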

Read-out in assay [4]: Matrix Metallopeptidase 9 (MMP9), MMP9 (gene 4318)
Description: BSK_KF3CT_MMP9: BioMAP Diversity Plus: KF3CT Assay for Matrix Metallopeptidase 9 (MMP9) Biomarker Activity (AID 2283074).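 On AC50: MMP9 protein level quantified by ELISA in the co-culture.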 Particulars: primary human keratinocytes with fibroblasts; actives raise or lower the signal. In outline:
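Human keratinocyte/foreskin fibroblast co-culture; compound added; 24 h; MMP-9 by ELISA; bidirectional fit vs DMSO baseline.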

Read-out in assay [5]: urokinase plasminogen activator (uPA), PLAU (gene 5328)
As to the kind of experiment: BSK_KF3CT_uPA: BioMAP Diversity Plus: KF3CT Assay for urokinase plasminogen activator (uPA) Biomarker Activity (AID 2283075). The settings on record: primary human keratinocytes with fibroblasts; actives raise or lower the signal. In outline: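 ELISA readout of uPA, analyzed for signal gain or loss relative to DMSO, from a human primary keratinocyte–foreskin fibroblast co-culture measured 24 h after chemical treatment.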

Assay [6] in a line: BSK_LPS_SRB: Viability Assessment in the BioMAP Diversity Plus: LPS Assay (AID 2283079).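 Further: total protein by sulforhodamine B absorbance as a cytotoxicity measure; measured one day after compound addition; fitted in both directions against DMSO so loss or gain of signal counts.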 The settings on record: primary human HUVEC with PBMC. Put shortly: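 HUVEC + PBMC co-culture, LPS-stimulated; compound 24 h. 10% TCA fix, 0.1% SRB stain, A560. Bidirectional fit vs DMSO.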
Read-out in assay [7]: Tumor necrosis factor (Homo sapiens) (UniProt P01375)
As to the kind of experiment: BSK_LPS_TNFa: BioMAP Diversity Plus: LPS Assay for Tumour Necrosis Factor alpha (TNFa) Biomarker Activity (AID 2283085). Particulars: primary human HUVEC with PBMC; actives raise or lower the signal. In outline: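 Primary human vascular co-culture of HUVEC and PBMC; TNFa ELISA 24 h after treatment, analysed as increase or decrease relative to DMSO control.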

Read-out in assay [8]: Vascular cell adhesion molecule 1 (VCAM1), VCAM1 (gene 7412)
Description: BSK_LPS_VCAM1: BioMAP Diversity Plus: LPS Assay for Vascular cell adhesion molecule 1 (VCAM1) Biomarker Activity (AID 2283086). Particulars: primary human HUVEC with PBMC; actives raise or lower the signal. In outline:
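Primary human vascular co-culture (umbilical vein endothelium plus PBMC) stimulated with LPS received chemical; 24 h later VCAM-1 was read by ELISA. Overt cytotoxicity was assessed by sulforhodamine B staining of parallel cultures at the same time point.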

Read-out in the next assay: CD38, CD38 (gene 952)
As to the kind of experiment: BSK_SAg_CD38: BioMAP Diversity Plus: SAg Assay for CD38 Biomarker Activity (AID 2283087). The settings on record: primary human HUVEC with PBMC; actives raise or lower the signal. Put shortly: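 Fluorescence ELISA of cell-surface CD38 served as the read-out, with either increase or decrease fitted against DMSO controls. Cells were a human umbilical vein endothelium plus PBMC co-culture under SEB/TSST-1 stimulation, measured 24 h after dosing.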

Read-out in assay [9]: Monocyte Chemoattractant Protein-1 (MCP1), CCL2 (gene 6347)
As to the kind of experiment: BSK_SAg_MCP1: BioMAP Diversity Plus: SAg Assay for Monocyte Chemoattractant Protein-1 (MCP1) Biomarker Activity (AID 2283090). Particulars: primary human HUVEC with PBMC; actives raise or lower the signal. Put shortly:
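MCP-1 levels in the endothelial–PBMC SAg co-culture were quantified by ELISA at 24 h post-dosing; both increases and decreases versus DMSO scored. Cytotoxicity monitored by SRB total protein in parallel cultures.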

Read-out in assay [10]: E-selectin (Homo sapiens) (UniProt P16581)
As to the kind of experiment: BSK_SAg_Eselectin: BioMAP Diversity Plus: SAg Assay for Eselectin Biomarker Activity (AID 2283091). Particulars: primary human HUVEC with PBMC; actives raise or lower the signal. Put shortly:
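E-selectin ELISA readout at 24 h post-dosing in human umbilical vein endothelial cell/PBMC co-culture; gain or loss of signal fitted relative to DMSO baseline.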

Read-out in assay [11]: Interleukin-8 (IL8), CXCL8 (gene 3576)
Description: BSK_SAg_IL8: BioMAP Diversity Plus: SAg Assay for Interleukin-8 (IL8) Biomarker Activity (AID 2283094). Particulars: primary human HUVEC with PBMC; actives raise or lower the signal. In outline: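 In this co-culture of human umbilical vein endothelium with peripheral blood mononuclear cells, IL-8 is assayed by ELISA at 24 h. DMSO serves as baseline for bidirectional curve fitting.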

A short description of assay [12]: BSK_SAg_Proliferation: Cell Proliferation Assessment in the BioMAP Diversity Plus: SAg Assay (AID 2283095).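 Further: relative cell number as total protein by SRB absorbance in sub-confluent culture.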 Particulars: primary human HUVEC with PBMC. Put shortly:
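Readout is SRB-stained protein (560 nm) in a primary human HUVEC and PBMC co-culture; sub-confluent cultures are read at 96 h. Activity is fitted bidirectionally using DMSO as baseline.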

A short description of assay [13]: BSK_SAg_SRB: Viability Assessment in the BioMAP Diversity Plus: SAg Assay (AID 2283096).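 Further: cells read one day after compound addition; hits may be either gain or loss of signal compared with DMSO.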 Particulars: primary human HUVEC with PBMC. Put shortly:
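Total protein by sulforhodamine B staining, 24 h after dosing, in HUVEC–PBMC co-culture; DMSO-referenced bidirectional fitting.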

Read-out in assay [14]: Monokine induced gamma interferon (MIG), CXCL9 (gene 4283)
Description: BSK_KF3CT_MIG: BioMAP Diversity Plus: KF3CT Assay for Monokine induced gamma interferon (MIG) Biomarker Activity (AID 2284248). Particulars: primary human keratinocytes with fibroblasts. In outline: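 ELISA read-out of MIG after 24 h chemical exposure of human skin primary co-culture (keratinocytes, foreskin fibroblasts). Gain of signal relative to DMSO negative control was analysed.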

Read-out in assay [15]: Plasminogen activator inhibitor-1 (PAI1), SERPINE1 (gene 5054)
Description: BSK_KF3CT_PAI1: BioMAP Diversity Plus: KF3CT Assay for Plasminogen activator inhibitor-1 (PAI1) Biomarker Activity (AID 2284252). The settings on record: primary human keratinocytes with fibroblasts. Put shortly: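 Signal is PAI-1 detected by ELISA in a human skin-derived keratinocyte/fibroblast co-culture, 24 h after dosing; DMSO served as negative control and baseline.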

Read-out in assay [16]: Interleukin-8 (IL8), CXCL8 (gene 3576)
As to the kind of experiment: BSK_KF3CT_IL8: BioMAP Diversity Plus: KF3CT Assay for Interleukin-8 (IL8) Biomarker Activity (AID 2284254). Particulars: primary human keratinocytes with fibroblasts. Put shortly: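 IL-8 read-out: ELISA, 24 h post-dose, human skin primary co-culture (keratinocytes + foreskin fibroblasts). DMSO = baseline; positive-direction fit.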

Read-out in assay [17]: Interleukin-8 (IL8), CXCL8 (gene 3576)
As to the kind of experiment: BSK_BE3C_IL8: BioMAP Diversity Plus: BE3C Assay for Interleukin-8 (IL8) Biomarker Activity (AID 2284280). Particulars: primary human bronchial epithelial cells. In outline:
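IL-8 signal gain, normalised to DMSO vehicle, was scored after a 24 h chemical exposure of primary human bronchial epithelial cells, with detection by ELISA.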

Read-out in assay [18]: Plasminogen activator inhibitor-1 (PAI1), SERPINE1 (gene 5054)
Description: BSK_CASM3C_PAI1: BioMAP Diversity Plus: CASM3C Assay for Plasminogen activator inhibitor-1 (PAI1) Biomarker Activity (AID 2284284).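 Further: PAI-1 protein level measured by ELISA 24 h after dosing.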 Particulars: primary human coronary artery smooth muscle cells.

Read-out in assay [19]: Intercellular Adhesion Molecule 1 (ICAM1), ICAM1 (gene 3383)
Description: BSK_hDFCGF_ICAM1: BioMAP Diversity Plus: hDFCGF Assay for Intercellular Adhesion Molecule 1 (ICAM1) Biomarker Activity (AID 2284287). Particulars: primary human foreskin fibroblasts. Put shortly: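 Primary human foreskin fibroblasts (hDFCGF system) dosed with chemical; ICAM-1 quantified by ELISA at 24 h relative to DMSO. Parallel SRB total-protein staining to assess overt cytotoxicity.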

The text below walks through data of PubChem BioAssay (EPA / NIEHS).

Structures are written as SMILES. “And” between values parts separate entries of the source, which are not always exact repeats. Equal values may be shown once. The source made the active and inactive calls. How the source made its calls: active means hit-call score of the fitted dose curve at least 0.9, where 1 is the maximum; inactive means score below 0.9.

Sequence of E-selectin (Homo sapiens) (P16581 whole entry, looked up): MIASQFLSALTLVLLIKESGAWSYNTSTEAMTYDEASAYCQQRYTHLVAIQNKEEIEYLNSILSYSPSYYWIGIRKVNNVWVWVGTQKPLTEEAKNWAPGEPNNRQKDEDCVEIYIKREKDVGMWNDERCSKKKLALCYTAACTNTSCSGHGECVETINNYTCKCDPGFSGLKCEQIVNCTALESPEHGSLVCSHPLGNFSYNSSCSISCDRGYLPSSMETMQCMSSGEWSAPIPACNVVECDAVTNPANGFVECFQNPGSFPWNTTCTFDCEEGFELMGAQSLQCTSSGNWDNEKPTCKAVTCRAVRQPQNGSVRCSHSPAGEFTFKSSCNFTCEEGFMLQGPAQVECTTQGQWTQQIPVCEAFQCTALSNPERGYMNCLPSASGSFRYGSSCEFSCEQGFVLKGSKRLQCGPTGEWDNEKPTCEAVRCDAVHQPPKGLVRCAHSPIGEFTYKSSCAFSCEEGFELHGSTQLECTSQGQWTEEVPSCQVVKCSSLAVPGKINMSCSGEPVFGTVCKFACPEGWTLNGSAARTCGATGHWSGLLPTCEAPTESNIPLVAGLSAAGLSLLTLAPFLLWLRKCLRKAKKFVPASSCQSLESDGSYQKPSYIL
Sequence of Tumor necrosis factor (Homo sapiens) (P01375 whole entry, looked up): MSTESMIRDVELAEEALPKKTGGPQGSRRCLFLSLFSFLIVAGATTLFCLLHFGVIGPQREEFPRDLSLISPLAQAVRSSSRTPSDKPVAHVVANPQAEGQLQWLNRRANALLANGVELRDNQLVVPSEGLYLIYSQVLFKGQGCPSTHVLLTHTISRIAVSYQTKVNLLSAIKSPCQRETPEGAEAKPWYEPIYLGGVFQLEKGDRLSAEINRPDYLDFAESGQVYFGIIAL
Sequence of Heat shock factor protein 1 (Homo sapiens) (Q00613 whole entry, looked up): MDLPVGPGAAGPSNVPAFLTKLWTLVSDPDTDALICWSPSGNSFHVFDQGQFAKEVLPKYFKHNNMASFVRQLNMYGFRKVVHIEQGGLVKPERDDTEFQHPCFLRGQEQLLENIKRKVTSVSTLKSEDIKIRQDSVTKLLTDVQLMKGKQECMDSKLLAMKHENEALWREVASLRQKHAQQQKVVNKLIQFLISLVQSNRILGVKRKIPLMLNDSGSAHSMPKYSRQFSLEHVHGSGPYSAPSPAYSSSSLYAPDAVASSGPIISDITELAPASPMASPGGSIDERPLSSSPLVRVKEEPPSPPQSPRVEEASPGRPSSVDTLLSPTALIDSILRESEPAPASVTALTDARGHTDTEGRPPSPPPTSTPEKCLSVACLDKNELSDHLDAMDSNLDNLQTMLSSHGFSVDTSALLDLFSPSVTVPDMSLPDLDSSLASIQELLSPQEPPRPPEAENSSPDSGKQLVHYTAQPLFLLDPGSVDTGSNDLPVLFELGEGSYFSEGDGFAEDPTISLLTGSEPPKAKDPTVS

Regarding `O=C(C1CCCCC1)N1CC(=O)N2CCc3ccccc3C2C1` (stereo not given), the call in assay [1] and in assay [2] was inactive.
Regarding `CC(=O)OC(C)(C)Cc1ccccc1`, the molecule was called inactive in [1] and in assay [2].
`O=[N+]([O-])c1cc(S(=O)(=O)Nc2ccccc2)ccc1Nc1ccccc1`: the AC50 in [3] is 25.3 µM (active) and 23.6 µM (active); in assay [4], 31.5 µM (active) and 29.5 µM (active); in [5], 32.8 µM (active) and 32.9 µM (active); in assay [6], 31.1 µM (active) and 28.7 µM (active); in assay [7] it was 5.14 µM (active) and 5.08 µM (active); in assay [8], 13.6 µM (active) and 12.6 µM (active). In addition, the AC50 with CD38, CD38 (gene 952) is 25 µM (active) and 26 µM (active); in assay [9], 28.5 µM (active) and 28.6 µM (active); in [10], 12.1 µM (active) and 19.5 µM (active); in assay [11], 20 µM (active) and 14.4 µM (active); in assay [12], 15 µM (active) and 25.7 µM (active); in [13] it was 29.3 µM (active) and 31.8 µM (active). Besides, the half-maximal activity concentration (AC50) in assay [14] is 33.7 µM (active) and 31.5 µM (active); in [15] it was 25.9 µM (active) and 16.2 µM (active); in assay [16], 15.3 µM (active) and 10.8 µM (active); in [17], 20 µM (active) and 7.26 µM (active); in assay [19] it was 31 µM (active) and 36.6 µM (active). In addition, the result in [18] was inactive.
For the molecule `CCCCC(CC)COC(=O)C=Cc1ccc(OC)cc1` (stereo not given), the result in [3], in [4], in assay [5], in assay [7], in assay [8] and in assay [14] was inactive. Moreover, the outcome in [15], in assay [16], in [17], in assay [18] and in assay [19] was inactive. Further, the half-maximal activity concentration (AC50) was 32.1 µM (active) and 36.7 µM (active) in [6]; 28.5 µM (active) and 20 µM (active) with CD38, CD38 (gene 952); 31.7 µM (active) and 32.3 µM (active) in assay [9]; 25.9 µM (active) and 18.8 µM (active) in [10]; 23.5 µM (active) and 36.7 µM (active) in assay [11]; 34.9 µM (active) and 37.8 µM (active) in [12]. The half-maximal activity concentration (AC50) in assay [13] is 31 µM (active) and 35.2 µM (active).
Regarding `OCCc1ccccn1`, the molecule was classed as inactive in [1].
For the molecule `Oc1ccc(Cl)cc1C1CCCC1`, the molecule was called inactive in assay [2].
As to `COc1ccc(C(=O)c2ccccc2O)c(O)c1`, the outcome in assay [3], in assay [4], in assay [5], in [6], in assay [7] and in assay [8] was inactive. In addition, the outcome with CD38, CD38 (gene 952) was “inactive”; in assay [9], “inactive”; in assay [10], “inactive”; in assay [12], “inactive”; in assay [13], “inactive”; in [14], “inactive”. Also, the result in [15], in assay [16], in [17], in assay [18] and in assay [19] was inactive. The AC50 in assay [11] was 29.5 µM (active) and 24.6 µM (active).
On to `CCC(C)(CCC(C)C)C(=O)O` (stereo not given), for which, in assay [2], the outcome was inactive.
As for `CCO[Si](CCCN)(OCC)OCC`, the call in [1] and in assay [2] was inactive.
With `CCOC(=O)c1ccccc1`, the result in assay [1] was inactive.
Consider `C1CN(CCOCCN2CCOCC2)CCO1`, for which the outcome in [3], in assay [4], in [5], in assay [6], in [7] and in assay [8] was inactive. Moreover, the outcome is “inactive” in the assay with CD38, CD38 (gene 952); “inactive” in assay [9]; “inactive” in [10]; “inactive” in assay [11]; “inactive” in assay [12]; “inactive” in assay [13]. Besides, the outcome in [14], in assay [15], in [16], in assay [17], in assay [18] and in assay [19] was inactive.
For `Cc1c(C(N)=O)cc([N+](=O)[O-])cc1[N+](=O)[O-]`, the result in assay [3], in assay [4], in assay [5], in assay [6], in assay [7] and in assay [8] was inactive. The outcome is “inactive” with CD38, CD38 (gene 952); “inactive” in [9]; “inactive” in assay [10]; “inactive” in [11]; “inactive” in assay [12]; “inactive” in assay [13]. For the same molecule, the outcome in assay [14], in assay [15], in [16], in assay [17], in [18] and in [19] was inactive.
